# In PMC7862700, “An all-to-all approach to the identification of sequence-specific readers for epigenetic DNA modifications on cytosine”:
# Legend:
# Test in all cases: DAPPL (digital affinity profiling via proximity ligation, sequencing); 10 mM Tris-HCl pH 7.5, 50 mM NaCl, 1 mM DTT, 4% glycerol, room temperature, 30 min; GST-TFs on glutathione beads, 16-mer random dsDNA library, 0.1% formaldehyde crosslink after washing; high values mean tight binding
# FLI1 = biological target: T1, FLI1 (Homo sapiens, UniProt Q01543 1-452); conditions: protein: recombinant; tags: N-terminal GST; dsDNA, one strand shown
# T1 sequence: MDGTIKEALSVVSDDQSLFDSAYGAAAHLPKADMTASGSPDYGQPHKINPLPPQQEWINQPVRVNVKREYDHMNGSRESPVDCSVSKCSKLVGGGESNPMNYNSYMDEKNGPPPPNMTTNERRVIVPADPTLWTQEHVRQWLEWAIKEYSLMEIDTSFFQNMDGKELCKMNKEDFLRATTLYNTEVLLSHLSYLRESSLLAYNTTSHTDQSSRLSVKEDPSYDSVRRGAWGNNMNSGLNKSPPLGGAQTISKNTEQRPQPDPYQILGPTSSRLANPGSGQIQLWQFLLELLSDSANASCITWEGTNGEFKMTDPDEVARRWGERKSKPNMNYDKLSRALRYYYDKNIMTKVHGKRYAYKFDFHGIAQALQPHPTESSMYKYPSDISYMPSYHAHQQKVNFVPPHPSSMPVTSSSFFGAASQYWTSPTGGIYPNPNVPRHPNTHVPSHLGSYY
# Summary of the method: (§1)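 GST fusions of human transcription factors were expressed in yeast and captured with glutathione beads. Once given DNA barcodes and pooled alongside a tag-only sample, they were incubated for 30 min at room temperature with 200 nmole of a random double-stranded 16-mer DNA library in Tris/NaCl/DTT/glycerol buffer, then washed, crosslinked (0.1% formaldehyde), proximity-ligated, PCR-amplified and sequenced on an Illumina NextSeq500. The binding signal of each hexamer is its read frequency for a factor divided by its frequency for the tag-only sample.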
# ELK1 = biological target: T2, ELK1 (Homo sapiens, UniProt P19419 1-428); conditions: protein: recombinant; tags: N-terminal GST; dsDNA, one strand shown
# T2 sequence: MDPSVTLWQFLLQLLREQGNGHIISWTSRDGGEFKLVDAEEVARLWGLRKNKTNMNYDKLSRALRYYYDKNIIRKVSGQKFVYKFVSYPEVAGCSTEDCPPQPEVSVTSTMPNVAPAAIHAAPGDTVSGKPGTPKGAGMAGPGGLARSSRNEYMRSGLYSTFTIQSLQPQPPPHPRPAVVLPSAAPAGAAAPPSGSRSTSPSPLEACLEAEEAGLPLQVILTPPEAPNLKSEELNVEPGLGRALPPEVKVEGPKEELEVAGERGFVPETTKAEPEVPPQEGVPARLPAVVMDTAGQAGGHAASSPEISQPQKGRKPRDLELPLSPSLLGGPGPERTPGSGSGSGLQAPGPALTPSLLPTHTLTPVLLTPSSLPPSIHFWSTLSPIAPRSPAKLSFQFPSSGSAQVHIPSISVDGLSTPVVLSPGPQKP
# Summary of the method: as §1
# GABPA = biological target: T3, GABPA (Homo sapiens, UniProt Q06546 1-454); conditions: protein: recombinant; tags: N-terminal GST; dsDNA, one strand shown
# T3 sequence: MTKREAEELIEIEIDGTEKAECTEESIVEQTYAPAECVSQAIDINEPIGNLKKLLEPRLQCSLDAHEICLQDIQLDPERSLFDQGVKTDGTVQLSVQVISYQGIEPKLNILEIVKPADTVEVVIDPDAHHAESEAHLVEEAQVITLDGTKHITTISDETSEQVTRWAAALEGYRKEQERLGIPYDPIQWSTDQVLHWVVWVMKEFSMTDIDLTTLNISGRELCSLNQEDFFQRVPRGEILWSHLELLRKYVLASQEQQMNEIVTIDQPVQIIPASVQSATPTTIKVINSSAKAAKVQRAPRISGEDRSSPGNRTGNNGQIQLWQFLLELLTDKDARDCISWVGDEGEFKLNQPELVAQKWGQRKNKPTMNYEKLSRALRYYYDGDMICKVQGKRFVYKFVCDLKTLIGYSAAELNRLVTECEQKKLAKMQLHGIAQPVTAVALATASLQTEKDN
# Summary of the method: as §1
# ERG = biological target: T4, ERG (Homo sapiens, UniProt P11308 1-479); conditions: protein: recombinant; tags: N-terminal GST; dsDNA, one strand shown
# T4 sequence: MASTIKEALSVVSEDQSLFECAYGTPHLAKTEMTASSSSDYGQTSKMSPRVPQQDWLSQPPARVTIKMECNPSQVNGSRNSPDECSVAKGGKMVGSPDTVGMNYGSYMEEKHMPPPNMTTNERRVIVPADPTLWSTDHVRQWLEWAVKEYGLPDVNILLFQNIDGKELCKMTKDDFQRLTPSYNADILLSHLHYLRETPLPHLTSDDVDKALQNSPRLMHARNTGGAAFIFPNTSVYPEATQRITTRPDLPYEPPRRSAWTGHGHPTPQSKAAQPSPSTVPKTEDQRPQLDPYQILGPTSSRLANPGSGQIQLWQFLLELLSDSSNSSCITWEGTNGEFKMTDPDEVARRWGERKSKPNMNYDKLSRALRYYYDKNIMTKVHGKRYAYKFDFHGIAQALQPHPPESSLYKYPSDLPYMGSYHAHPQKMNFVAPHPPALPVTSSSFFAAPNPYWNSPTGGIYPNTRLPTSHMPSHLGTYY
# Summary of the method: as §1
# ELF1 = ELF1 (Homo sapiens, UniProt P32519 1-619); conditions: protein: recombinant; tags: N-terminal GST; dsDNA, one strand shown
# Summary of the method: as §1
# EHF = biological target: T5, EHF (Homo sapiens, UniProt Q9NZC4 1-300); conditions: protein: recombinant; tags: N-terminal GST; dsDNA, one strand shown
# T5 sequence: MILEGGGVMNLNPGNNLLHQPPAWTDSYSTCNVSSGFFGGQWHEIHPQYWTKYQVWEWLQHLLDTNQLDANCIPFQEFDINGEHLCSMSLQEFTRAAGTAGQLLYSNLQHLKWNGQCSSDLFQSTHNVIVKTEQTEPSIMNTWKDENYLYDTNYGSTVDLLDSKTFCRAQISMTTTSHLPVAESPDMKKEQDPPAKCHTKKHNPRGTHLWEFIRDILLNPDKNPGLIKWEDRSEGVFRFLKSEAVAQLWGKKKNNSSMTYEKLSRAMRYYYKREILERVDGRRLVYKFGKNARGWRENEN
# Summary of the method: as §1
# SPI1 = SPI1 (Homo sapiens, UniProt P17947 1-270); conditions: protein: recombinant; tags: N-terminal GST; dsDNA, one strand shown
# Summary of the method: as §1
# SPIB = SPIB (Homo sapiens, UniProt Q01892 1-262); conditions: protein: recombinant; tags: N-terminal GST; dsDNA, one strand shown
# Summary of the method: as §1
# ELK3 = biological target: T6, ELK3 (Homo sapiens, UniProt P41970 1-407); conditions: protein: recombinant; tags: N-terminal GST; dsDNA, one strand shown
# T6 sequence: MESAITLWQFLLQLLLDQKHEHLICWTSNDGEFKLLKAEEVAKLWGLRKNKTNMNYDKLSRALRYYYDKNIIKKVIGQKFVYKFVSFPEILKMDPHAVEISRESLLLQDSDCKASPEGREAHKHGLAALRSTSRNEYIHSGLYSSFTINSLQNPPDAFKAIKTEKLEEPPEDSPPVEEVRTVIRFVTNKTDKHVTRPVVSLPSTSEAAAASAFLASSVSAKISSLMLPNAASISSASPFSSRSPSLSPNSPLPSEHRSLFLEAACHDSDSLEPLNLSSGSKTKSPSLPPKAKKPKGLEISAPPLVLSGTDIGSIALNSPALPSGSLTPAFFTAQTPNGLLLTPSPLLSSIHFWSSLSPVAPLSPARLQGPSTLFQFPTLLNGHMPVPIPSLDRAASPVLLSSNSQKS
# Summary of the method: as §1
# FEV = biological target: T7, FEV (Homo sapiens, UniProt Q99581 1-238); conditions: protein: recombinant; tags: N-terminal GST; dsDNA, one strand shown
# T7 sequence: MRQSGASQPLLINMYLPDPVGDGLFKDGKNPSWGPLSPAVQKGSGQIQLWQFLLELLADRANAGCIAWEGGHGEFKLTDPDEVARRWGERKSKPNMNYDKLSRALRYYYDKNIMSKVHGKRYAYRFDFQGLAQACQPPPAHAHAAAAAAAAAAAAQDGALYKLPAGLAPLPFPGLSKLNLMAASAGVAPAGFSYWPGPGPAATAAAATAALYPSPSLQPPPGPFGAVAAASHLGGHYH
# Summary of the method: as §1
# ETV5 = ETV5 (Homo sapiens, UniProt P41161 1-510); conditions: protein: recombinant; tags: N-terminal GST; dsDNA, one strand shown
# Summary of the method: as §1
# HSF1 = HSF1 (Homo sapiens, UniProt Q00613 1-529); conditions: protein: recombinant; tags: N-terminal GST; chain copies: 3; dsDNA, one strand shown
# Summary of the method: as §1
# SPIC = biological target: T8, SPIC (Homo sapiens, UniProt Q8N5J4 1-248); conditions: protein: recombinant; tags: N-terminal GST; dsDNA, one strand shown
# T8 sequence: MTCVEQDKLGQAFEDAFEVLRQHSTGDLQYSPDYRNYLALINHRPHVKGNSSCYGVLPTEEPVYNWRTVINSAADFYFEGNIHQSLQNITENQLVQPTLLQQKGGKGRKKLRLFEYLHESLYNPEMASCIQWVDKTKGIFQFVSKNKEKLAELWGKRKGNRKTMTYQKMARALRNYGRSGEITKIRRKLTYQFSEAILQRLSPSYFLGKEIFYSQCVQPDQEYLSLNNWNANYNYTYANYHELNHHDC
# Summary of the method: as §1
# ELF4 = ELF4 (Homo sapiens, UniProt Q99607 1-663); conditions: protein: recombinant; tags: N-terminal GST; dsDNA, one strand shown
# Summary of the method: as §1
# ELK4 = biological target: T9, ELK4 (Homo sapiens, UniProt P28324-2 1-405); conditions: protein: recombinant; tags: N-terminal GST; dsDNA, one strand shown
# T9 sequence: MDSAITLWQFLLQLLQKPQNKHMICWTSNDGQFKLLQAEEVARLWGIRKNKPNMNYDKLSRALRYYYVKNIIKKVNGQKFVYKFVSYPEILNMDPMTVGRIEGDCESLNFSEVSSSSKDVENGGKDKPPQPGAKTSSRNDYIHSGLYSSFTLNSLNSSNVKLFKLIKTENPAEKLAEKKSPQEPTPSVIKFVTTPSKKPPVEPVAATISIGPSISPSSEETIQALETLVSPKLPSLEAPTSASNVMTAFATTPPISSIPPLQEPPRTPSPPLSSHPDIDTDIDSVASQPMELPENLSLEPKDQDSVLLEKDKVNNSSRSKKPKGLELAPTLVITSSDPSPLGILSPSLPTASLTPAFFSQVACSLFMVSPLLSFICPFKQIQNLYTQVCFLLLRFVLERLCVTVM
# Summary of the method: as §1
# ETV2 = biological target: T10, ETV2 (Homo sapiens, UniProt O00321 1-342); conditions: protein: recombinant; tags: N-terminal GST; dsDNA, one strand shown
# T10 sequence: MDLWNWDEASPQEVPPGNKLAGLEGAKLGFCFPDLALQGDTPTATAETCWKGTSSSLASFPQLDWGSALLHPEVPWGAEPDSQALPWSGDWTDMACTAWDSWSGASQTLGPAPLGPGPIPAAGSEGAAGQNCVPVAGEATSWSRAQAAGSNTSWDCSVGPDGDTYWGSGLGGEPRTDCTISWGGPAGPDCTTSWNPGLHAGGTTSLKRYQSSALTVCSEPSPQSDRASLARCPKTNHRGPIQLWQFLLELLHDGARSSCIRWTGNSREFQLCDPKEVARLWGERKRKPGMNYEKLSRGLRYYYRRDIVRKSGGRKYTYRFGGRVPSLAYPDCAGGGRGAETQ
# Summary of the method: as §1
# ELF3 = biological target: T11, ELF3 (Homo sapiens, UniProt P78545 1-371); conditions: protein: recombinant; tags: N-terminal GST; dsDNA, one strand shown
# T11 sequence: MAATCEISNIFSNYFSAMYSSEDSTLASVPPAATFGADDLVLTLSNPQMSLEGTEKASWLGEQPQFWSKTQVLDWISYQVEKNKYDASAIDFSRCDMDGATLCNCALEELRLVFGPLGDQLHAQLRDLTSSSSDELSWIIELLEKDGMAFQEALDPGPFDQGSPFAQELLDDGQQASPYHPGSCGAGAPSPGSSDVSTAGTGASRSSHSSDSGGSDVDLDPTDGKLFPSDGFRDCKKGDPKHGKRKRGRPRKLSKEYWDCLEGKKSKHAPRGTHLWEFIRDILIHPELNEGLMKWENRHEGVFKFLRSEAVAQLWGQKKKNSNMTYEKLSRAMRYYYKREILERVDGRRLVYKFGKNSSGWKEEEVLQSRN
# Summary of the method: as §1
# CRX = CRX (Homo sapiens, UniProt O43186 1-299); conditions: protein: recombinant; tags: N-terminal GST; dsDNA, one strand shown
# Summary of the method: as §1
# ETV1 = ETV1 (Homo sapiens, UniProt P50549 1-477); conditions: protein: recombinant; tags: N-terminal GST; dsDNA, one strand shown
# Summary of the method: as §1
# Chain of ETV1 (P50549 whole entry): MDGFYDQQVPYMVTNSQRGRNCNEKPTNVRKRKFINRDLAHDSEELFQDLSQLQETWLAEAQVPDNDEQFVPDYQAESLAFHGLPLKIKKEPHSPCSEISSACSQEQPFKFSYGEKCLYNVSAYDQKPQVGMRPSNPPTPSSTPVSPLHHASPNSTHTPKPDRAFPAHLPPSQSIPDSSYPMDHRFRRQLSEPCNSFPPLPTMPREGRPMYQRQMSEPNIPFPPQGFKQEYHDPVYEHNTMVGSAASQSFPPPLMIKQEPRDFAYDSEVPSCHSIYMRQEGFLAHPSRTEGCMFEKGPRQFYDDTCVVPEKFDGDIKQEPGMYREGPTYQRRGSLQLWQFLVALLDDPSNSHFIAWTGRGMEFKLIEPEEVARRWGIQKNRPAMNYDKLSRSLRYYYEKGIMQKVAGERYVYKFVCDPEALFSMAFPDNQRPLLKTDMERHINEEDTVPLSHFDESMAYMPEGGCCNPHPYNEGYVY
# Chain of SPIB (Q01892 whole entry): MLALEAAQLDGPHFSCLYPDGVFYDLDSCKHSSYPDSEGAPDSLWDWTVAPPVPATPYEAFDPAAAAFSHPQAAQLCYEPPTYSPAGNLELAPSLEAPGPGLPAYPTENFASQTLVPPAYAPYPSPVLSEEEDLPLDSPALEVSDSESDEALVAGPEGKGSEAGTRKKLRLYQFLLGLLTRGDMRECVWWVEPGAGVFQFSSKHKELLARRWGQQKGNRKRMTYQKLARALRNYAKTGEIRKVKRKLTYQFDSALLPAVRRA
# Chain of ELF1 (P32519 whole entry): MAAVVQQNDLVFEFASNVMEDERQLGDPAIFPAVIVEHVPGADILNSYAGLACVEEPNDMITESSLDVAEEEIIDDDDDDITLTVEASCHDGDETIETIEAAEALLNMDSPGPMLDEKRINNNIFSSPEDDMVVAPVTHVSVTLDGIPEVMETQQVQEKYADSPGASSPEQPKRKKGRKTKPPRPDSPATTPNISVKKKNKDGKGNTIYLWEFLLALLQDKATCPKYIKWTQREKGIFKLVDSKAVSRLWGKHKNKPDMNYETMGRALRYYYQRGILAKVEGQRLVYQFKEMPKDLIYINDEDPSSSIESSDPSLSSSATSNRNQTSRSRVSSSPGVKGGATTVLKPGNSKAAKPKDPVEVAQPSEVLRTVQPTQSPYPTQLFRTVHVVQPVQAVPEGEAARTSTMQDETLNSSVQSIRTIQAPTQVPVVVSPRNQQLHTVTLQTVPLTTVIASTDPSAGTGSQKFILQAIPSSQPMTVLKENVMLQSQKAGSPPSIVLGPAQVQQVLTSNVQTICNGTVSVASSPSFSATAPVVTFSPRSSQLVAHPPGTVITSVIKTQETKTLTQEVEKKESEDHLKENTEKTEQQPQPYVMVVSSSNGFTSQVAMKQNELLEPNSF
# Chain of HSF1 (Q00613 whole entry): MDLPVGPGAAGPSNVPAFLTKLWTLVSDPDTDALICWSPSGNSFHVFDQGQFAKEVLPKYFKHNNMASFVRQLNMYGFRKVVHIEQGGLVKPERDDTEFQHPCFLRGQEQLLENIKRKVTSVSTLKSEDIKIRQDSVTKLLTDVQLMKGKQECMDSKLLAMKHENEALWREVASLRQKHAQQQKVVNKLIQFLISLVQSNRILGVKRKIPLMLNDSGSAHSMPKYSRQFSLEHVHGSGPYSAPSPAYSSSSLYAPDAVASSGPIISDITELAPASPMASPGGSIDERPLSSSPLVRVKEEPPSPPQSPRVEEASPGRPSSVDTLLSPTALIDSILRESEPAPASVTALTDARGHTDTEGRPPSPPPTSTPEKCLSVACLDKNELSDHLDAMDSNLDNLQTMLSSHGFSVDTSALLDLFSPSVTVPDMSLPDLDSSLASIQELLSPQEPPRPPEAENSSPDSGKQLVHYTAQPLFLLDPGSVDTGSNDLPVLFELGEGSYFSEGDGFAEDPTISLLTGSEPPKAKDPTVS
# Chain of ELF4 (Q99607 whole entry): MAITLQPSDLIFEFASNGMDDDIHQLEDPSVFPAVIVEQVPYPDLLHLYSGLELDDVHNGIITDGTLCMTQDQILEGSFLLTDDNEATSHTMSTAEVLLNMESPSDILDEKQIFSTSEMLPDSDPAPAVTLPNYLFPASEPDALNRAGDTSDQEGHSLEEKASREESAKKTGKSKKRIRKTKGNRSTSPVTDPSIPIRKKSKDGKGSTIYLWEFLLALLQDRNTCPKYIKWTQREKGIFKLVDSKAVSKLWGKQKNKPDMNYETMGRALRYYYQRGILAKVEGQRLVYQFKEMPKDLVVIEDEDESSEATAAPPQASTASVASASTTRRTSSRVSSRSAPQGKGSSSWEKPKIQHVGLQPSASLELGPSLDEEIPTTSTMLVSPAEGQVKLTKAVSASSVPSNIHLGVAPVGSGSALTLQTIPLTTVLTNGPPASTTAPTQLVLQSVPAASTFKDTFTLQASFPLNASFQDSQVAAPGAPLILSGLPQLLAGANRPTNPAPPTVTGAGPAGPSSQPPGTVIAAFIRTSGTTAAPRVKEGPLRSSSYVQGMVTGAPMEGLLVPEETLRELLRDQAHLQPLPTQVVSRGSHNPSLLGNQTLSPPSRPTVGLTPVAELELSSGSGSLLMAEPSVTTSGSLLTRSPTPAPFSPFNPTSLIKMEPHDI
# Chain of CRX (O43186 whole entry): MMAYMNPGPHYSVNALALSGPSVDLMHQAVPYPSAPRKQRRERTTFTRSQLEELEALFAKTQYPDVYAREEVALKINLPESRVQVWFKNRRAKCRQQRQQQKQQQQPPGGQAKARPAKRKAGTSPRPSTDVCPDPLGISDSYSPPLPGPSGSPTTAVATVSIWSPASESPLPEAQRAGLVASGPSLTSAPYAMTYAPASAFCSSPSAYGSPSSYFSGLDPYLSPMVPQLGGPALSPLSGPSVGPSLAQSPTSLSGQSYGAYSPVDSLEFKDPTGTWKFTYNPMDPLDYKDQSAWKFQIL
# Chain of ETV5 (P41161 whole entry): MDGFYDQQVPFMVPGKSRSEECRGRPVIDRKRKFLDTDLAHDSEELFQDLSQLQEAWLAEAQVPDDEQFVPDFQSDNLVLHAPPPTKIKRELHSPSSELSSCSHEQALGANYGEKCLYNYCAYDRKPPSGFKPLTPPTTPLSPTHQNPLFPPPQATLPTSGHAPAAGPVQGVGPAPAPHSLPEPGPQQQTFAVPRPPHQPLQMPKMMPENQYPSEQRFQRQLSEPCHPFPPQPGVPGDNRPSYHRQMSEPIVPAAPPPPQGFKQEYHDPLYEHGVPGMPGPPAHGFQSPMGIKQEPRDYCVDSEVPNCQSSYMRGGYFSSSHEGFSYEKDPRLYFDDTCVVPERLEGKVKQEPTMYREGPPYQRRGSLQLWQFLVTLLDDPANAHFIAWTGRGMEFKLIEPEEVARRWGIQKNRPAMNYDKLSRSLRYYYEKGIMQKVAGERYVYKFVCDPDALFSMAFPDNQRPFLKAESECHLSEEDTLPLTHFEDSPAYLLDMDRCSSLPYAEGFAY
sequence,measurement,setting,value
CTGGAT,binding signal,FLI1,"1.31 fold enrichment (6-mer frequency, TF over GST control)"
same,binding signal,ELK1,"1.19 fold enrichment (6-mer frequency, TF over GST control)"
same,binding signal,GABPA,"1.38 fold enrichment (6-mer frequency, TF over GST control)"
same,binding signal,ERG,"1.38 fold enrichment (6-mer frequency, TF over GST control)"
same,binding signal,ELF1,"1.36 fold enrichment (6-mer frequency, TF over GST control)"
same,binding signal,EHF,"1.32 fold enrichment (6-mer frequency, TF over GST control)"
same,binding signal,SPI1,"1.25 fold enrichment (6-mer frequency, TF over GST control)"
same,binding signal,SPIB,"1.36 fold enrichment (6-mer frequency, TF over GST control)"
same,binding signal,ELK3,"1.31 fold enrichment (6-mer frequency, TF over GST control)"
same,binding signal,FEV,"1.38 fold enrichment (6-mer frequency, TF over GST control)"
same,binding signal,ETV5,"1.4 fold enrichment (6-mer frequency, TF over GST control)"
same,binding signal,HSF1,"2.19 fold enrichment (6-mer frequency, TF over GST control)"
same,binding signal,SPIC,"1.34 fold enrichment (6-mer frequency, TF over GST control)"
same,binding signal,ELF4,"1.35 fold enrichment (6-mer frequency, TF over GST control)"
same,binding signal,ELK4,"1.35 fold enrichment (6-mer frequency, TF over GST control)"
same,binding signal,ETV2,"1.41 fold enrichment (6-mer frequency, TF over GST control)"
same,binding signal,ELF3,"1.41 fold enrichment (6-mer frequency, TF over GST control)"
same,binding signal,CRX,"2.05 fold enrichment (6-mer frequency, TF over GST control)"
same,binding signal,ETV1,"1.47 fold enrichment (6-mer frequency, TF over GST control)"
